This note sets out measurements from PubChem BioAssay AID652183 (National Center for Advancing Translational Sciences (NCATS), 2013).

Records with an inconclusive call do not appear. Activity calls are given as the source filed them. Calls come from the whole dose curve; as a rule, active = well fitted inhibition curve with a large enough effect; inconclusive = small, poorly fitted or top-dose-only effect; inactive = no such curve, though single readings can be large or run the other way.

A short description of this test: qHTS Assay for Lipid Storage Modulators: Differentiation Assay against Probe and Analogs. To be noted: 3T3-L1 adipocyte differentiation, BODIPY lipid imaging, 8 d; series mostly up to 20 µM; activity change, negative = inhibition: at the top concentration. An excerpt: Storing lipids as a reservoir for energy or the anabolism of elementary metabolites is a common feature of probably all cells and is conserved from bacteria to humans. The universal cellular lipid storage organelle is the so-called lipid storage droplet (LD). Although ubiquitous, LDs share a simple structure composed of a hydrophobic core that harbors the storage lipids, which is shielded by a droplet-specific phospholipid monolayer to which proteins are attached. The current model of LD biogenesis involves an incorporation of the lipid core into the membrane leaflets of the endoplasmic reticulum (ER) followed by a subsequent budding-like maturation of a LD, which ultimately pinches off. Once released, LD volume can increase by localized lipogenesis or fusion of existing droplets. Storage lipids are re-mobilized enzymatically by lipase activity. Lipase regulation in the adipocyte is heavily studied and involves multiple components including catecholamine signaling, the LD-associated proteins Perilipin and comparative gene identification-58 (CGI-58) and at least two lipases named hormone sensitive lipase (HSL) and adipocyte triglyceride lipase (ATGL). LD regulation outside of the adipocyte is poorly understood and only few components are known. However, there is an urgent need to learn more about ectopic fat depots as mislocalized storage of lipids, for example in the liver or muscle, is an eminent health problem associated with insulin resistance or the metabolic syndrome. We developed a laser-scanning cytometer assay to enable 1,536-well screening and combined the results of the small molecules screen with an RNAi database based on lipid storage. […] NIH Chemical Genomics Center [NCGC] MLPCN Grant: MH085686 Assay Submitter (PI): Mathias Beller, Max-Planck-Institut fur Biophysikalische Chemie
3T3L1 cells were obtained from ATCC (CL-173). Pre-adipocyte medium (PM-1), differentiation medium (DM-2) and after adipocyte medium (AM-1) were purchased from Zen-Bio (# PM-1-L1, DM-2-L1, AM-1-L1). 200 uL of PM-1containing 3,000 cells was dispensed into each well of a 96-well plate (Corning, #3340), and the assay plates were incubated at 37 °C, 95% humidity and 5% CO2 for 3-5 days. The differentiation of pre-adipocyte to adipocyte was induced by removing the pre-adipocyte medium and replacing with 200 uL of differentiation medium. 1 uL of compounds at different concentrations dissolved in differentiation medium were added to the assay plates, along with medium exchange for differentiation to test their effects on adipocyte differentiation. The final DMSO concentration was 0.5%.Triacsin C (Sigma-Aldrich T-4540), an inhibitor of long-chain fatty acyl CoA synthetase that blocks synthesis of triglycerides, was used as a positive control for lipid under-storage. After 3 days, differentiation medium was replaced with adipocyte maintenance medium and assay plates were incubated for 5 days. Aspirated the medium, then Cells were fixed using 4% of paraformaldehyde in PBS for 30 minutes at room temperature, washed 3 times with PBS buffer. Finally, the cells were stained using 200 uL of PBS containing BODIPY lipid dye 493/530 (1:2000 dilution, Molecular Probes), Hoechst 33342 (1:1000 dilution, Life Technologies, #H3570) and CellMask deep red dye (1:10,000 dilution, Life Technologies, #H32721) with Washer dispenser EL406(Biotek). Images were acquired using InCell 2000 (GE), number of cells, number of lipids, size of lipids and cells were analysis using GE Investigator software.
A general note: Quantitative high-throughput screening tests each substance at several concentrations.
With `CCOC(=O)C1CCN(C(=O)C(C)(C)NC(=O)Nc2ccc(-c3ccccc3)cc2)CC1`, the Potency is 1120 nM (active).
On the same count and under the same terms, the result for `O=C(NC1CCCc2c1cnn2-c1cccc(O)c1)c1ccccn1` (stereo not given) reads 3160 nM (active).
As to `CCOc1ccc(CCNC(=O)c2ccc3ccccc3n2)cc1OCC`, the “activity change, negative = inhibition” value was -81% (inactive).
For the molecule `CCn1c(C(=O)NCCc2ccc(OC)cc2)cc2sccc21`, the Potency was 12600 nM (active).
Still for that read-out and setting: the same measure for `CC(C)Oc1ccc(CCNC(=O)c2cc3sccc3n2Cc2ccccc2)cc1OC(C)C`: 3980 nM (active).
Regarding `CCOc1ccc(CCNC(=O)c2ccnn2Cc2cccc(C)c2)cc1OCC`, the Potency was 2820 nM (active).
Same read-out and setting: the same measure for `CCOc1cc(CCNC(=O)c2cc3sccc3n2Cc2ccccc2)cc(F)c1OCC`: 2820 nM (active).
For the molecule `CCOc1cc(F)c(CCNC(=O)c2cc3sccc3n2Cc2ccccc2)cc1OCC`, the “activity change, negative = inhibition” value was -65.8% (inactive).
The same measure, in the same setting: the same measure for `CCOc1ccc(CCNC(=O)c2cc3sccc3n2CCN2CCOCC2)cc1OCC`: -18.7% (inactive).
Regarding `CCOC(=O)C1CCN(C(=O)C2(NC(=O)Nc3ccccc3Cl)CCC2)CC1`, the Potency was 2820 nM (active).
